# CHO-K1 Ca PAM: nonselective calcium activators in parental CHO-K1 cells, primary screen, counter-screen for M1 PAM project, cell-based, Fluo-8 calcium fluorescence, full deck, 1536-well; AID 602247, 2012; activation, % at 3 µM; ATP EC20; 0% at ATP EC20, 100% at ATP max; hit rate 0.02% among 360,000;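 active = activation above the run cutoff, the mean activation of all test compounds plus 3 SD, cut at about 40% in these data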;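 note: peak over basal fluorescence ratio in a 140 s read after ATP addition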
# CHRM1 PAM: human M1 muscarinic receptor positive allosteric modulators, primary screen, CHO-K1 cells, Fluo-8 calcium fluorescence, 1536-well; activation, % at 3 µM; CHO-K1 hM1, ACh EC20; 0% = ACh EC20, 100% = maximal ACh; AID 588819, 2011; hit rate 0.088% among 360,000; Muscarinic acetylcholine receptor M1 (Homo sapiens), P11229; in the data active = activation above about 19%, passing the limit was not always enough
# Target sequence (P11229 whole entry, looked up): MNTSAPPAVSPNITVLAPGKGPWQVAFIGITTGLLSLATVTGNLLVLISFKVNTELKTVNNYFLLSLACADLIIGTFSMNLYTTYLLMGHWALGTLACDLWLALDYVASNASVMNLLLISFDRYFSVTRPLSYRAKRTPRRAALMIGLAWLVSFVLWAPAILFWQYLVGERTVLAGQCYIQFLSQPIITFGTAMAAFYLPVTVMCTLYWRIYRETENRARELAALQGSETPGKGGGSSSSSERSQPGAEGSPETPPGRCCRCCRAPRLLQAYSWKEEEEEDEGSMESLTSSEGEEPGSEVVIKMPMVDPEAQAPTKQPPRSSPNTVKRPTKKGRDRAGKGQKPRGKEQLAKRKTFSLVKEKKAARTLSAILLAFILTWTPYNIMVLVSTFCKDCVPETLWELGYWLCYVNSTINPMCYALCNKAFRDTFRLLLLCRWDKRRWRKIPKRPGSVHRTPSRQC
# M1 antag: human M1 muscarinic receptor antagonists, primary screen, CHO-K1 cells, Fluo-8 calcium fluorescence, 1536-well; inhibition, % at 3 µM; Muscarinic acetylcholine receptor M1 (Homo sapiens), P11229; AID 588852, 2011; CHO-K1 hM1, ACh EC80 antagonist; hit rate 1.3% among 360,000;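 active = percent inhibition above its own plate's cutoff, namely the mean of that plate's compound wells plus 3 SD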;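 note: peak over basal fluorescence ratio during 140 s after agonist addition; 0% = ACh EC80 plus DMSO and 100% = DMSO alone without agonist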
# CHO-K1 Ca ag: counter-screen for M1 agonists: effect in parental CHO-K1 cells | Fluo-8 calcium fluorescence; scaled to maximal ATP response, vehicle zero | activation, % at 3 µM | hit rate 0.48% among 360,000; in the data active = activation above about 15%;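 note: untransfected CHO-K1 host cells lacking M1 receptor as counterscreen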
# CHO-K1 Ca antag: M1 antagonist counterscreen hit in parental CHO-K1 cells. ATP-induced calcium, Fluo-8 fluorescence. inhibition, % at 3 µM. hit rate 0.6% among 360,000. AID 602250;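 active = inhibition above a per-plate cutoff, the plate's mean sample inhibition plus 3 SD, cut at about 24% in these data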;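 note: 0% = DMSO plus EC80 ATP and 100% = DMSO alone without ATP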
# M1 ag: human M1 muscarinic receptor agonists, primary screen, Fluo-8 calcium fluorescence, CHO-K1 cells, HTS. CHO-K1 hM1, agonist mode; 0% DMSO, 100% acetylcholine EC100. activation, % at 3 µM. hit rate 0.33% among 360,000. AID 588814, 2011;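 active = activation above the run's mean compound activation plus 3 SD, cut at about 16% in these data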;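 note: peak over basal fluorescence ratio within a 140 s kinetic read after compound addition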
# Starred values were filed as active, the others as inactive; . = no result given. Most compounds without a hit are left out; they make up all but 2.3% or so of the library.
SMILES,CHO-K1 Ca PAM,CHRM1 PAM,M1 antag,CHO-K1 Ca ag,CHO-K1 Ca antag,M1 ag
CCOc1ccc(S(=O)(=O)Nc2cccc(C(=O)NCC(c3ccccc3)N(C)C)c2)cc1 (stereo not given),19,-19,24,12,-15,0
CCN1CCN(C(c2cccs2)C(C)NC(=O)C(=O)N2CCCCC2)CC1 (stereo not given),-24,-3,7,0,5,-3
CCc1nc2ccc(C(=O)NCCCn3ccnc3)cn2c1N(C)CCCc1ccccc1,15,-26,44*,2,-1,-7
O=C(Cc1ccccc1)Nc1ccc(NC(=O)c2ccco2)nc1,-4,14,-9,0,25*,0
C=CCSC1=N/C(=C/c2ccsc2)C(=O)N1c1ccccc1,18,1,2,1,-12,-6
O=C1c2ccccc2C(=O)N1CC#CCN1CCN(C(c2ccccc2)c2ccccc2)CC1,13,-9,-2,-1,-13,-6
CCOC(=O)N1CCC(N2Cc3cccc(C(=O)NCc4ccccn4)c3C2=O)CC1,16,-22,28*,1,-8,-10
CCOc1ccc(NC(=S)N(CCCN2CCCC2)Cc2cccn2Cc2ccc(Cl)cc2)cc1,6,5,-4,1,-3,-5
COc1ccc(C(CC(=O)Nc2nccs2)C(C)C)cc1 (stereo not given),3,-6,10,19*,3,-3
CCNC(=O)N(C)c1c(CC)nc2ccc(C(=O)Nc3cccc(OCC(=O)N(C)C)c3)cn12,-18,-13,32*,0,14,-1
COCCN(CC(=O)Nc1cccc(C)c1C)C(=O)c1cc(-c2ccncc2)nc2ccccc12,-7,-17,34*,6,0,-1
COc1ccccc1N(C)S(=O)(=O)c1ccc(C(=O)Nc2cccc(S(=O)(=O)N3CCOCC3)c2)cc1,3,-22,38*,8,5,-4
Oc1ccc(Cl)cc1/C=N/c1nccs1,23,6,-10,0,-10,-4
Cn1ccc2c(-c3cccc4ccccc34)cc3c(c21)C1CCC3C1 (stereo not given),-9,17,1,0,38*,10
CN1CCC(CC(C(=O)N2CCCC2)(c2ccccc2)c2ccccc2)C1 (stereo not given),-17,-27,61*,1,-7,-8
COc1ccc(Cc2nnc(NC(=O)Nc3ccc(C)cc3)s2)cc1OC,-12,10,-10,0,13,0
O=C(Nc1ccc2c(c1)OCO2)c1ccc2sc([C@H]3C[C@H](O)[C@@H](CO)O3)nc2c1,12,28*,-24,0,-4,3
OCCNC(=S)NCCc1ccccc1,-5,-2,6,1,10,-6
COc1ccc2c(c1OC)C(=O)N1c3ccccc3C(=O)N(c3ccccc3)C21 (stereo not given),4,-5,32*,7,23,1
CCOC(=O)C1=C(CC)Nc2ccccc2N=C1NC(=O)c1cc(C)on1,-12,-9,12,5,-8,-4
O=C(Oc1ccc(C(=S)N2CCOCC2)cc1)c1cccc([N+](=O)[O-])c1,-26,-7,12,0,29*,-5
COc1ccc(C(C(=O)NCC2CCCO2)N(Cc2cccs2)C(=O)c2snc(C(N)=O)c2N)cc1 (stereo not given),-16,-14,22*,7,8,-1
O=C1N/C(=C/c2cccn2-c2ccccc2)C(=O)N1Cc1ccc(F)cc1,20,-1,1,0,-11,-6
CCN1CCN(C(=O)c2cc(COc3ccc4ncccc4c3)on2)CC1,14,-2,10,11,-4,3
Cc1ccc(OCC(=O)Nc2nnc(C3CCCO3)s2)c(Br)c1 (stereo not given),-15,-15,37*,-1,6,-5
SMILES,CHO-K1 Ca PAM,CHRM1 PAM,M1 antag,CHO-K1 Ca ag,CHO-K1 Ca antag,M1 ag
CCOC(=O)CSc1ccc(C(=O)NCCN2CCOCC2)cc1[N+](=O)[O-],18,-24,47*,7,-4,-6
C[C@H](C(=O)NCc1ccccc1)C(=O)c1ccccc1,-18,7,-11,0,14,-1
O=C(Nc1nnc(-c2ccccc2)o1)c1nc2ccccc2s1,26,-9,-2,8,-12,66*
Cc1cccc(CCN2C(Nc3ccccc3)=NC[C@@H]2CC(C)C)c1,-22,-36,57*,64*,37*,53*
Cc1cccc(-n2nnnc2SCn2nnc3ccccc3c2=O)c1,-6,-8,10,2,27*,-2
Cc1ccc(OCC(=O)c2cc(C)n(CC(F)(F)F)c2C)c([N+](=O)[O-])n1,-2,8,-4,3,-7,1
CN1CCC(=C(c2ccccc2)c2ccc(Br)cc2)CC1,23,-14,54*,22*,-6,11
Cc1cc(C)c(CN2CCN(CCCn3ccc(NC(=O)OCc4ccccc4)nc3=O)CC2)c(C)c1,30,-28,42*,2,-13,-4
CCN(CC)CCNC(=O)c1ccc(NC(=O)c2c(C)nn(-c3ccc(F)cc3)c2Cl)cc1,3,-33,101*,3,-1,-10
CC[C@@H](NS(=O)(=O)c1ccc(C)cc1)C(=O)Oc1ccc2c3c(c(=O)oc2c1)CCC3,-5,-10,-1,12,3,-6
CCc1nc2ccc(C(=O)NCCc3c[nH]c4ccccc34)cn2c1N(C)CCCc1ccccc1,11,-18,15,1,-14,-8
N#Cc1cccnc1N1CCN(C(c2ccnc3ccccc23)c2nnnn2-c2ccc3c(c2)OCCO3)CC1 (stereo not given),-2,.,.,1,-7,.
CC/C(CC(C)(C)c1ccccc1)=N\O,22,7,-4,0,-15,-3
CN1CCN(c2ccc(CNC(=O)c3ccco3)cc2)CC1,6,4,-5,18*,6,-5
COc1ccc(N2CCN(C(=O)C3CCCN(S(=O)(=O)c4c(C)noc4C)C3)CC2)cc1 (stereo not given),-8,4,-23,1,3,-2
COc1ccc(CCNC(=O)Cn2c(=O)[nH]c3ccsc3c2=O)cc1OC,9,5,-10,0,5,-4
CC(=O)Nc1ccc(/C=N/N2CCCCC2)cc1,-5,-15,13,0,2,35*
Cc1cc(C)c(C(=O)NCC(=O)c2ccccc2)c(C)c1,10,16,-19,1,-9,1
CCCCC(=O)Nc1ncc(S(=O)(=O)c2ccc([N+](=O)[O-])cc2)s1,16,11,-4,9,-2,23*

# Screening data (PubChem BioAssay)
